In PubChem BioAssay:
Activity calls are given as the source filed them.

Assays:
[1] = small molecules captured by biotinylated probe aFSTL3 – biochemical, small-molecule microarray, fluorescence 635/667, stem cell growth factor project, primary screen (AID 1064); settings: higher = more signal;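 note: measures binding of the biotinylated anti-FSTL3 antibody to printed compounds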
[2] = binders from COS7 lysate, DM2A8 probe, primary screen, torsin A project, cell lysate, small-molecule microarray, fluorescence 635/667 (AID 1065); settings: higher = more signal, COS7 lysate expressing mutant human TOR1A
[3] = small molecules captured by biotinylated probe aFGF2 – biochemical, small-molecule microarray, fluorescence 635/667, stem cell growth factor project, primary screen (AID 1067); settings: higher = more signal;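 note: measures binding of biotinylated aFGF2 protein to printed compounds on slides; z-score merges feature fluorescence and signal-to-noise across triplicate slides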
[4] = small molecules captured by biotinylated probe aFGF10 – biochemical, small-molecule microarray, fluorescence 635/667, stem cell growth factor project, primary screen (AID 1071); settings: higher = more signal;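 note: score merges 667 nm spot intensity and signal to noise from triplicate slides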
[5] = biological target: Neurogenic locus notch homolog protein 2 (Homo sapiens) (UniProt Q04721); assay: small molecules binding Notch2 protein – biochemical, small-molecule microarray, 635 nm fluorescence, stem cell growth factors, primary screen (AID 1073); settings: higher = more signal
[6] = biological target: Pro-neuregulin-1, membrane-bound isoform (Homo sapiens) (UniProt Q02297); assay: small molecules binding neuregulin-1 protein – biochemical, small-molecule microarray, fluorescence 635/667, psychiatric disease protein project, primary screen (AID 1075); settings: NRG1 binding, 635 nm fluorescence, higher = more signal;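 note: score combines 667 nm spot fluorescence with signal to noise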
[7] = system: Neuregulin-1 EGF-like domain; assay: small molecules binding NRG1 EGF domain – biochemical, small-molecule microarray, 635 nm fluorescence, primary screen (AID 1081); settings: higher = more signal;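 note: binding of the protein to compounds printed on small-molecule microarray slides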
[8] = FRG1 expression reporter modulators in myotubes – cell-based, C2C12 myotubes, firefly/Renilla luciferase, luminescence, FRG1 inhibition for FSHD, primary screen (AID 1084); settings: FRG1 promoter luciferase, higher = more signal, called active from +8 up or from −8 down
[9] = small molecules captured by biotinylated probe aFST – biochemical, small-molecule microarray, fluorescence 635/667, stem cell growth factor project, primary screen (AID 1086); settings: higher = more signal;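 note: score merges 667 nm fluorescence with signal-to-noise of each printed compound spot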
[10] = binders of probe aHhip on microarray, primary screen, stem cell growth factor project, biochemical, small-molecule microarray, fluorescence 635/667 (AID 1087); settings: higher = more signal;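 note: score merges spot fluorescence at 667nm with spot signal to noise ratio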
[11] = system: PRMT1 (protein arginine N-methyltransferase 1); assay: small molecules binding arginine methyltransferase PRMT1 – biochemical, small-molecule microarray, 635 nm fluorescence, primary screen (AID 1088); settings: higher = more signal;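 note: binding of Prmt1 protein to compounds spotted on small-molecule microarray slides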
[12] = growth effects on S. cerevisiae YJM789 – YJM789 clinical isolate, OD600, 24 h, basal, primary screen (AID 1089); settings: higher = more signal, called active from +8 up or from −8 down;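 note: growth of clinical yeast isolate S. cerevisiae YJM 789 seeded 1000 cells per well; test concentration not given here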
[13] = S. pombe growth modifiers, basal conditions – strain 972, OD600, 24 h, no modulator, primary screen (AID 1090);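 note: basal condition with compound alone and no growth modifier present; test concentration not given here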; settings: S. pombe 972 growth, higher = more signal, called active from +8 up or from −8 down
[14] = budding yeast growth modifiers under rapamycin – strain BY4716, OD600, 96 h, primary screen (AID 1091); note: test concentration not given here; settings: S. cerevisiae BY4716 + rapamycin, higher = more signal, called active from +8 up or from −8 down
[15] = biological target: Torsin-1A-interacting protein 2 (Homo sapiens) (UniProt Q8NFQ8); assay: small molecules binding lysate-expressed LULL1 – cell lysate, human LULL1 lysate, 635/667 nm fluorescence, primary screen (AID 1092); settings: small-molecule microarray, hLULL1 lysate binding, 635 nm fluorescence; higher = more signal;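 note: probe is lysate of COS7 cells overexpressing human LULL1; score merges per-feature 667 nm fluorescence with signal-to-noise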
[16] = optical density change of DRC41 E. coli – strain DRC41, OD650, 24 h, E. coli filamentation project, primary screen (AID 1093);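 note: MC1000 strain lacking acrAB efflux and sulA so SOS filamentation is blocked; test concentration not given here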; settings: E. coli DRC41 growth, higher = more signal, called active from +8 up or from −8 down
[17] = probe aLefty2 binding to arrayed compounds – biochemical, biotinylated probe, 635/667 nm fluorescence, primary screen (AID 1094); settings: small-molecule microarray, higher = more signal;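 note: score merges spot fluorescence near 667 nm with spot signal-to-noise ratio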
[18] = system: Noggin (protein binding on small-molecule microarray); assay: small molecules binding Noggin protein – biochemical, 635/667 nm fluorescence, primary screen (AID 1095); settings: 635 nm fluorescence, higher = more signal;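 note: score merges 667 nm feature fluorescence with signal to noise over triplicate slides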
[19] = biological target: Neurogenic locus notch homolog protein 3 (Homo sapiens) (UniProt Q9UM47); assay: small molecules binding NOTCH3 protein – biochemical, 635/667 nm fluorescence, primary screen (AID 1096); settings: small-molecule microarray, 635 nm fluorescence, higher = more signal
[20] = probe aEGFR binding to arrayed compounds – biochemical, biotinylated probe, 635/667 nm fluorescence, primary screen (AID 1097); settings: small-molecule microarray, higher = more signal;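 note: probe is a biotinylated anti-EGFR antibody binding compounds printed on slides; score combines fluorescence near 667 nm and signal to noise of each spot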

Neurogenic locus notch homolog protein 3 (Homo sapiens), sequence (Q9UM47 whole entry, looked up): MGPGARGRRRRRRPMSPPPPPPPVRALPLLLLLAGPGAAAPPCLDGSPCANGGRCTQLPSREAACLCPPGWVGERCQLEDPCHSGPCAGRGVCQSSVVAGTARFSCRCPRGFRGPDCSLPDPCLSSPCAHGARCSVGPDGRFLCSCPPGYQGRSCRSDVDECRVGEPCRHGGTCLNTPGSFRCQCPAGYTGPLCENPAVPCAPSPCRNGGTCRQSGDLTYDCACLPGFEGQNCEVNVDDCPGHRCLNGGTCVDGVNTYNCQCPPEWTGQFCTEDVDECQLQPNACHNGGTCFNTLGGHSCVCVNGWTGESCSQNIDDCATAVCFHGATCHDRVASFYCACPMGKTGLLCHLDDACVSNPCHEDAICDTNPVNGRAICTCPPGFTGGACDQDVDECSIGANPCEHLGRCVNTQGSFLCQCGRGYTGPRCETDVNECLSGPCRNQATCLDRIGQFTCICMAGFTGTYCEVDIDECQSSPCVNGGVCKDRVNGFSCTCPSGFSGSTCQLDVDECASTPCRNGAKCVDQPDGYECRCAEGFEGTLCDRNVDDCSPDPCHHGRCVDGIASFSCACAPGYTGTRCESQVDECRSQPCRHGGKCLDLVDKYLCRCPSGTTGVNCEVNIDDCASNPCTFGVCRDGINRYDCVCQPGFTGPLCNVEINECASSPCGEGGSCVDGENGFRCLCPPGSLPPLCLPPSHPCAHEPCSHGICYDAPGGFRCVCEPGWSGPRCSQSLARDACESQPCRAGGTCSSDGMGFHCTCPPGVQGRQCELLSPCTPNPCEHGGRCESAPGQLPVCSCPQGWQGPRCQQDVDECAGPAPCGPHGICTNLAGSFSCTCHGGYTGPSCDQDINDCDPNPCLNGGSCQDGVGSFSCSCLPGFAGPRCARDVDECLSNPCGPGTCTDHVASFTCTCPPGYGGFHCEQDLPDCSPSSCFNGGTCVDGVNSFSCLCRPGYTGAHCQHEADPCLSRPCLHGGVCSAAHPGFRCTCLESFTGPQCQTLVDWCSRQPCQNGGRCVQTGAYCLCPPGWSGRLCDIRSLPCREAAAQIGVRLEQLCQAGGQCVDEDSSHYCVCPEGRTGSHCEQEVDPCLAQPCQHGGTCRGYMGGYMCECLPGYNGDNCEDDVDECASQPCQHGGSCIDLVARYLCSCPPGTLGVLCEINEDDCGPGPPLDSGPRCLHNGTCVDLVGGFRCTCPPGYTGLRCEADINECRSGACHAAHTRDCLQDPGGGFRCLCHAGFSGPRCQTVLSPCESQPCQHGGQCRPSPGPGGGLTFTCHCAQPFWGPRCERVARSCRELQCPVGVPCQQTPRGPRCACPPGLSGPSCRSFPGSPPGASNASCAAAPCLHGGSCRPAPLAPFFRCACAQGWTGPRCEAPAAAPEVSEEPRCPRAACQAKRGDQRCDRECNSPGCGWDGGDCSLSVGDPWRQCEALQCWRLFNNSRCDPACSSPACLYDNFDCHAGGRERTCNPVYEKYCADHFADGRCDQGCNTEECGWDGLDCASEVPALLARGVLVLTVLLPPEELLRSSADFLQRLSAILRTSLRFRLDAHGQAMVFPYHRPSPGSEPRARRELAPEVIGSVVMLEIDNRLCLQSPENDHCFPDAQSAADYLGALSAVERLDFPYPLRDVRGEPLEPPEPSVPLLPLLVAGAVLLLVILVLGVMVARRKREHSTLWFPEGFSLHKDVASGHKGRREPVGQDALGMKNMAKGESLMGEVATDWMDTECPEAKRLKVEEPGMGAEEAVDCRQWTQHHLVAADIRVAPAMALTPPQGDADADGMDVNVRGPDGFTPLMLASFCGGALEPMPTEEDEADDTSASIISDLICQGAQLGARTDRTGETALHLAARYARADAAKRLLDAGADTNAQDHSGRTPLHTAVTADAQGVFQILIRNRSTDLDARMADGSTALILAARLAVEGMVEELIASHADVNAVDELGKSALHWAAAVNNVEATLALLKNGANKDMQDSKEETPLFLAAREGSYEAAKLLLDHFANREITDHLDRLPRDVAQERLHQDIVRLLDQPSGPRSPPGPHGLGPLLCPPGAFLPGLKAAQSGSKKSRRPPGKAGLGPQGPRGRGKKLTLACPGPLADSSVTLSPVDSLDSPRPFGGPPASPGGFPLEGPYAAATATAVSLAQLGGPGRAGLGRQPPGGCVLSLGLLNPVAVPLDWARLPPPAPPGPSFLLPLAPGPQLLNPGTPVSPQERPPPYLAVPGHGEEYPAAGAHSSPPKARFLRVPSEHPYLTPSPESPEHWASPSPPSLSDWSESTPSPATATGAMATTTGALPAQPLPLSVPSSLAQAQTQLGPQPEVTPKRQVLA
Torsin-1A-interacting protein 2 (Homo sapiens), sequence (Q8NFQ8 whole entry, looked up): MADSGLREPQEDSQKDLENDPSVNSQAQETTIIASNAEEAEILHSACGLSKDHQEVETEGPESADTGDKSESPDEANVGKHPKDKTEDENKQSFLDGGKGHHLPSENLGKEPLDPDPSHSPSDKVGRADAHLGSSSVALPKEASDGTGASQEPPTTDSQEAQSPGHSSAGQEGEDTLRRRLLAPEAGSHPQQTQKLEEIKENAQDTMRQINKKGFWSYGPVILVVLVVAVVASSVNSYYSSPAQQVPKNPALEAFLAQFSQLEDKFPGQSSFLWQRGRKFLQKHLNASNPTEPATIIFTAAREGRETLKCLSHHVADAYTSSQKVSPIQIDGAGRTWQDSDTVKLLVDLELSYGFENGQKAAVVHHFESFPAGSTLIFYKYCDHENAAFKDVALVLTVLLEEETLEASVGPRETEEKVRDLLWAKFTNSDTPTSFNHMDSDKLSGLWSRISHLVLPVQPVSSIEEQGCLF
Pro-neuregulin-1, membrane-bound isoform (Homo sapiens), sequence (Q02297 whole entry, looked up, the tested form may be a part, canonical isoform): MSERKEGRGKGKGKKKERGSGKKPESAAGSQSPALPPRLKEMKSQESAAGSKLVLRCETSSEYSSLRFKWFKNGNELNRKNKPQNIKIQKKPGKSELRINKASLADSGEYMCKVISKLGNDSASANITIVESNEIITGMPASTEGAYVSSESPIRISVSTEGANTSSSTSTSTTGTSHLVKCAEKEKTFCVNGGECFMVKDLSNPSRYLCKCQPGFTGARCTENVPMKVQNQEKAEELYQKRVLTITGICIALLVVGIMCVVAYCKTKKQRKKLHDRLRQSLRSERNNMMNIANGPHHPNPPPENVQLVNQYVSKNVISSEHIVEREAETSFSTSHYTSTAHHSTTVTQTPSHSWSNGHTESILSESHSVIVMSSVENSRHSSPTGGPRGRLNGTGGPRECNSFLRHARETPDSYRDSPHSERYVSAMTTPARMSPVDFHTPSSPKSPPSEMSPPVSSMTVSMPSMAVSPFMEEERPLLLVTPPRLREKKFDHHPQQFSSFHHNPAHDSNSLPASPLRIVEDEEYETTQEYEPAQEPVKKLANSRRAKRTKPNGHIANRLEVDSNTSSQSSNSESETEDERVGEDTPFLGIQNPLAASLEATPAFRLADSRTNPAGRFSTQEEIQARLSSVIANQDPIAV

## COc1ccc(NN2C(C(O)c3ccc([N+](=O)[O-])cc3)C=CC3C(=O)N(C4CCCCC4)C(=O)C32)cc1 (stereo not given)
[1]
  composite z-score: 0.091
[2]
  composite z-score: -0.174
[3]
  composite z-score: -0.0782
[4]
  composite z-score: 0.389
[5]
  composite z-score: 0.901
[6]
  composite z-score: 0.348
[7]
  composite z-score: 0.755
[8]
  z-score: -0.068 (inactive)
[9]
  composite z-score: 0.844
[10]
  composite z-score: -0.0346
[11]
  composite z-score: 0.849
[12]
  z-score: 0.346 (inactive)
[13]
  z-score: 0.811 (inactive)
[14]
  z-score: 0.572 (inactive)
[15]
  composite z-score: 2.69
[16]
  z-score: -0.103 (inactive)
[17]
  composite z-score: 0.192
[18]
  composite z-score: -0.0162
[19]
  composite z-score: 1.09
[20]
  composite z-score: -0.143

## COc1ccc(C(=O)Nc2ccc(CN3C(=O)[C@@]4(O[C@@H](CCn5cc([C@H](O)c6ccccc6)nn5)[C@H]([Si](C)(C)c5ccc(OC)cc5)[C@H]4C)c4ccccc43)cc2)cc1
[1]
  composite z-score: -0.197
[2]
  composite z-score: 0.315
[3]
  composite z-score: 0.484
[4]
  composite z-score: -0.164
[5]
  composite z-score: -0.244
[6]
  composite z-score: 0.258
[7]
  composite z-score: 1.05
[8]
  z-score: -2.48 (inactive)
[9]
  composite z-score: 0.217
[10]
  composite z-score: -0.0391
[11]
  composite z-score: 1.46
[12]
  z-score: 0.188 (inactive)
[13]
  z-score: -0.807 (inactive)
[14]
  z-score: 1.66 (inactive)
[15]
  composite z-score: 1.11
[16]
  z-score: -0.351 (inactive)
[17]
  composite z-score: -0.136
[18]
  composite z-score: 0.323
[19]
  composite z-score: 0.378
[20]
  composite z-score: -0.134
